Sampled rows, rich in hits. Any-hit rate of the full collection: about 5.7%.
DAX1 inh-1 – inhibits human nuclear receptor DAX1. P51843. HEK293 Gal4-DAX1 luciferase reporter, luminescence. inhibition, % at 6.75 µM. actives 0.99% (n = 340,000). AID 504766;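 active = inhibition above the mean over all tested compounds plus 3 SD, cut at about 4.2% in these data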;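 also: 0% = DAX1-transfected cells with DMSO and 100% = empty-vector control cells with DMSO; inhibition shows as a rise in luminescence from relieved DAX1 repression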
hgDAF12 agonist – hgDAF-12 agonism, primary luciferase screen; HEK293 GAL4-hgDAF12 UAS-luciferase reporter, agonist luminescence; normalized to butyrate control; activation, % at 6.8 µM; actives 1.8% (n = 370,000);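 active = activation above a cutoff set at the mean of all screened compounds plus 3 SD, cut at about 10% in these data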;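 also: 0% = DMSO wells and 100% = sodium butyrate wells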
DAX1 inh-2 – DAX1 (NR0B1) inhibition, primary screen; HEK293T StAR-luciferase reporter, SF-1/DAX-1 repression relief; inhibition, % at 6.8 µM; actives 1.1% (n = 370,000); AID 652010;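 active = inhibition above the mean over all tested compounds plus 3 SD, cut at about 3.6% in these data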;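 also: 0% = DAX-1 cells with DMSO and 100% = cells lacking DAX-1 with DMSO; higher inhibition means more luminescence from relief of DAX-1 repression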
hcDAF-12 act – H. contortus DAF-12 activation, primary screen; activation, % at 6.8 µM; AID 652067; actives 1.4% (n = 370,000); HEK293 hcDAF-12 lit1-tk-luc reporter, luminescence; 0% DMSO, 100% Δ7-dafachronic acid;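 active = activation above the mean of all tested compounds plus 3 SD, cut at about 5.5% in these data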;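 also: 100% = response to 3 µM Δ7-dafachronic acid high control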
ssDAF12 agonist – activators of S. stercoralis DAF-12 nuclear receptor; activation, % at 6.8 µM; AID 652126; HEK293 ssDAF-12/GRIP1 lit1-tk-luc reporter, luminescence; % of 3 µM dafachronic acid response; actives 1% (n = 370,000);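 active = activation above the mean over all tested compounds plus 3 SD, cut at about 0.9% in these data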;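 also: 0% = DMSO-only wells and 100% = 3 µM delta7-dafachronic acid wells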
AHR activator – activators of human aryl hydrocarbon receptor; actives 2.5% (n = 320,000); activation, % at 5 µM; AHR-responsive luciferase reporter cells, luminescence; in the data active = activation above about 47%;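 also: 0% = vehicle wells and 100% = reference agonist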
Target sequence (P35869 whole entry, looked up): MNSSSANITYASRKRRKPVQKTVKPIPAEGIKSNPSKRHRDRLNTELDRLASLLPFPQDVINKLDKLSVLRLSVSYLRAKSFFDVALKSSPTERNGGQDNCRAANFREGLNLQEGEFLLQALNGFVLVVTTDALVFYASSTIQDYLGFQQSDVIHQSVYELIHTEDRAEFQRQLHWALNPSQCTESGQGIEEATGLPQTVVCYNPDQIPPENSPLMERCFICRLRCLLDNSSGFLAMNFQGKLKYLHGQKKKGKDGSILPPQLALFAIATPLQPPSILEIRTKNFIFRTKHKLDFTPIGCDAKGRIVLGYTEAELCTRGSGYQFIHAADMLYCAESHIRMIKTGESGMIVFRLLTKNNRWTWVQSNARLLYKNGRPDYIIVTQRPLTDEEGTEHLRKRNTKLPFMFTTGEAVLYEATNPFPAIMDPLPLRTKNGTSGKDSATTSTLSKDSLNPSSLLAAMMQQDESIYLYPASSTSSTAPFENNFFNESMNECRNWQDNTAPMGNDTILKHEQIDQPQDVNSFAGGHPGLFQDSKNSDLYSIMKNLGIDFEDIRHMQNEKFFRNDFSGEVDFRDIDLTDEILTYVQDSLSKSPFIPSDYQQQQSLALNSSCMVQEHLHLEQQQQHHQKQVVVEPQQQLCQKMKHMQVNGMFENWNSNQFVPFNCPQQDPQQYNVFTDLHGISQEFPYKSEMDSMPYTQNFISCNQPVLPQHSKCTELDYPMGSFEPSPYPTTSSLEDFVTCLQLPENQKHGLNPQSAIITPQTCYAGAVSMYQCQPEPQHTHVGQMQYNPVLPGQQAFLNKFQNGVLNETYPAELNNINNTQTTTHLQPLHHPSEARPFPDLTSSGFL
* = called active by the depositor; · = not tested or not shown.

SMILES | DAX1 inh-1 | hgDAF12 agonist | DAX1 inh-2 | hcDAF-12 act | ssDAF12 agonist | AHR activator
CCCc1cc(=O)n2[nH]c(-c3ccccc3)cc2n1 | 2 | 10 | 3 | 4 | 0 | 72*
Nc1sc(-c2ccccc2)n[n+]1Cc1cccc2cccnc12 | 3 | 2 | 1 | 2 | 0 | 85*
COc1ccc(-c2sc3ccccc3c2/C=C/c2ccc(N)cc2)cc1 | 1 | 2 | 0 | 2 | -1 | 54*
CCCS(=O)(=O)Nc1c(C(=O)O)[nH]c2ccc(OC)cc12 | 3 | -2 | 0 | 1 | -1 | 9
Cc1onc(-c2ccc(Cl)cc2)c1-c1ccn(S(=O)(=O)c2cccc(Cl)c2)n1 | · | 3 | -2 | 0 | -2 | ·
O=C(NC(=S)NCCC1=CCCCC1)c1ccccc1Br | 1 | 3 | 0 | 2 | -1 | 50*
O=C(Nc1ccc([N+](=O)[O-])cc1)c1ccccc1F | 2 | 12* | 2 | 2 | -1 | -5
O=C(Nc1ccc2c(c1)OCCO2)c1cccc(C(=O)Nc2ccc3c(c2)OCCO3)c1 | -1 | 1 | 0 | 3 | -1 | 8
Cc1cc(NC(=O)CSCC(=O)OCc2nnc(-c3ccc(F)cc3)o2)no1 | -1 | 3 | 0 | 3 | -2 | 2
O=C(Nc1nc2c(s1)CN(Cc1ccccc1)CC2)C1CCC1 | 0 | 6 | 3 | 4 | -1 | 5
O=C(Nc1nncs1)c1cc(S(=O)(=O)N2CCCCC2)ccc1Cl | 0 | 0 | 0 | -1 | 0 | -3
O=C(NC(=S)N1CCN(c2ccccc2)CC1)c1ccco1 | 1 | -3 | 1 | 0 | -1 | 2
CCC1CCCCN1C(=O)COc1ccc2c(c1)OCO2 (centres undefined) | 0 | -1 | 2 | -1 | 0 | 48*
Cc1cc2nc(-c3cccc(Br)c3)c(Cc3ccccc3)n2c(C)c1Br | · | 8 | 1 | 3 | 1 | ·
O=C(Nc1nc2c(s1)CCCC2)c1ccc(N2C(=O)CCC2=O)cc1 | 1 | 4 | 4.2* | 4 | -1 | 11
COC(=O)CCC(=O)CN | 4.7* | -2 | 1 | 0 | -1 | 0
CCOc1ccc(C2C(C#N)=C(N)N3C(=C2C#N)Sc2ccccc23)cc1 (centres undefined) | 1 | · | · | · | · | 11
COc1cc(/C=C(/C(=O)c2cccs2)c2nc3ccccc3[nH]2)cc(OC)c1O | -3 | 8 | -3 | -1 | -1 | 114*
O=C(NC(=S)Nc1cccnc1)c1cc2ccccc2o1 | 1 | 11* | 2 | 2 | 0 | 8
CC(NC(=O)c1ccc(Br)s1)c1ccncc1 (centres undefined) | 0 | -1 | -2 | 2 | -2 | 1
CCOc1ccccc1NC(=O)c1cc(-c2ccccn2)nc2ccccc12 | -1 | -1 | -2 | 0 | -1 | 71*
COc1c2occc2c(OC(C)=O)c2c(=O)cc(C)oc12 | -1 | 2 | 0 | 0 | -1 | 54*
O=C(Nc1ccccc1C(=O)NC1CCCC1)NC1CCCC1 | 5.8* | 1 | 0 | -2 | -2 | 4
CN(C)N=Nc1ccc(-c2cn(Cc3ccccc3)cn2)cc1 | 2 | 10 | 1 | 2 | 1.0* | 11
CCCCN(CC)CCCNC(=O)c1cc2c(=O)n(CC)c3ccccc3c2s1 | 4.7* | 0 | 1 | 2 | -1 | 4
SMILES | DAX1 inh-1 | hgDAF12 agonist | DAX1 inh-2 | hcDAF-12 act | ssDAF12 agonist | AHR activator
COc1cc(NC(=O)c2[nH]c(C)c(C(C)=O)c2C)c(OC)cc1Cl | · | 8 | · | 4 | -1 | ·
COc1ccc(N2CCN(C(=O)c3c(C)nn(-c4ccccc4)c3C)CC2)cc1 | 0 | -4 | -1 | -2 | -1 | 3
Cc1onc(-c2ccccc2Cl)c1C(=O)OCC(=O)Nc1ccc2c(c1)OCO2 | -1 | -1 | -1 | 0 | -2 | 56*
Cc1ccc(-c2onc3ccc(C=O)cc23)cc1 | -3 | 13* | 1 | 0 | 0 | 0
NC(=O)c1cccc(C(N)=O)n1 | 6.1* | 2 | 0 | -1 | -2 | 2
Cc1cnc(NC(=O)c2sc(Nc3ccccc3)nc2N)o1 | · | 7 | 1 | 1 | -1 | 55*
Cn1c(NCc2ccc(Cl)cc2)nc2ccccc21 | 1 | 13* | 3 | 6 | 1.5* | 33
O=C(Nc1ccc2c(c1)OCO2)c1cccc(F)c1 | 2 | 10 | 1 | 1 | 0 | 24
CCc1c(C)nc2cc(-c3cccc(Br)c3)[nH]n2c1=O | 2 | 7 | 1 | 6.4* | 1.0* | 70*
COc1ccc(C2Cc3ccccc3C(=O)O2)cc1 (centres undefined) | 0 | 0 | 0 | 2 | -2 | 1
O=[N+]([O-])c1cccc(NNS(=O)(=O)c2ccccc2F)c1 | -2 | 0 | 0 | -1 | -1 | 12
COc1ccc(N2CC(C(=O)Nc3nc4ccc(S(C)(=O)=O)cc4s3)CC2=O)cc1 (centres undefined) | -1 | 0 | -1 | 0 | -1 | 5
O=C(Nc1cnccn1)Nc1cccc(Cl)c1Cl | 0 | -2 | 0 | 0 | -2 | 49*
COc1ccc(S(=O)(=O)N2CCCC(N(C)CCc3ccccc3)C2)cc1OC (centres undefined) | 0 | -1 | -1 | -2 | -1 | 3
CN=CC1=C(O)c2ccccc2C1=O | 0 | -1 | 0 | 2 | 0 | 8
O=C(Nc1cccnc1Cl)c1cc(-c2ccc(F)cc2)on1 | 5.0* | -1 | 0 | 0 | -1 | 0
O=[N+]([O-])c1cccc(N/N=C/c2cc([N+](=O)[O-])ccc2O)c1 | -1 | 2 | 0 | -2 | -1 | 54*
CC(=O)NC(c1ccccc1)c1nc2ccccc2[nH]1 (centres undefined) | -1 | 0 | 0 | -1 | -1 | 1
Cn1cnnc1SCC(=O)c1c[nH]c2ccccc12 | 1 | 4 | 1 | 5 | 1 | 67*
O=C(Nc1ccc(-n2cnnn2)cc1)c1cn2ccccc2n1 | 0 | · | · | · | · | -1
COc1ccc(/C=N/Nc2cc(C)nc(N3CCOCC3)n2)cc1OC | · | 3 | 0 | -1 | 0 | 50*
Cc1nn(-c2ccc(N3CCOCC3)nn2)c(C)c1CCC(=O)NCc1ccccc1 | 0 | 2 | 0 | 1 | -1 | 2
CN(Cc1ccccc1)C(=O)[C@@H]1CCCN1C(=O)[C@@H]1CCCN1C(=O)c1cccc(Cl)c1 | · | -2 | 0 | 0 | -1 | ·
C=CCNC(=S)NNc1nc2c(c(=O)[nH]1)C1(CCCCC1)Cc1ccccc1-2 | 4.4* | 2 | 1 | -1 | -1 | 27
